Our source for the inhibition values is PubChem BioAssay AID1445 (SRMLSC, 2008).

The whole screen tested about 220,000 compounds, of which about 910 (0.41%) were called active. What follows is part of a selection rich in actives, with near analogues and random picks from the rest. Results with a measured potency or affinity are listed apart. Values without a mark were called inactive.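 Rule for the calls: active = primary inhibition above the hit cutoff, then over 50% inhibition at one or more dose response concentrations (cut at about 23% in these data, passing the limit was not always enough); inconclusive = conflicting primary data, or primary hits not chosen for dose response; inactive = low primary inhibition, or under 50% at every dose.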

For this assay, the target named is Aminopeptidase N (Plasmodium falciparum (isolate 3D7)) (UniProt O96935). Description: P. falciparum M1AAP inhibitors, biochemical, fluorogenic H-Leu-NHMec substrate, 1536-well (AID 1445).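 Note: plate controls were DMSO full reaction for no effect and no enzyme background for full effect.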 To be noted: recombinant M1AAP, H-Leu-NHMec fluorogenic kinetic assay; at 30 µM, hits give high values unless noted.
Chain of Aminopeptidase N (Plasmodium falciparum (isolate 3D7)) (O96935 whole entry, looked up): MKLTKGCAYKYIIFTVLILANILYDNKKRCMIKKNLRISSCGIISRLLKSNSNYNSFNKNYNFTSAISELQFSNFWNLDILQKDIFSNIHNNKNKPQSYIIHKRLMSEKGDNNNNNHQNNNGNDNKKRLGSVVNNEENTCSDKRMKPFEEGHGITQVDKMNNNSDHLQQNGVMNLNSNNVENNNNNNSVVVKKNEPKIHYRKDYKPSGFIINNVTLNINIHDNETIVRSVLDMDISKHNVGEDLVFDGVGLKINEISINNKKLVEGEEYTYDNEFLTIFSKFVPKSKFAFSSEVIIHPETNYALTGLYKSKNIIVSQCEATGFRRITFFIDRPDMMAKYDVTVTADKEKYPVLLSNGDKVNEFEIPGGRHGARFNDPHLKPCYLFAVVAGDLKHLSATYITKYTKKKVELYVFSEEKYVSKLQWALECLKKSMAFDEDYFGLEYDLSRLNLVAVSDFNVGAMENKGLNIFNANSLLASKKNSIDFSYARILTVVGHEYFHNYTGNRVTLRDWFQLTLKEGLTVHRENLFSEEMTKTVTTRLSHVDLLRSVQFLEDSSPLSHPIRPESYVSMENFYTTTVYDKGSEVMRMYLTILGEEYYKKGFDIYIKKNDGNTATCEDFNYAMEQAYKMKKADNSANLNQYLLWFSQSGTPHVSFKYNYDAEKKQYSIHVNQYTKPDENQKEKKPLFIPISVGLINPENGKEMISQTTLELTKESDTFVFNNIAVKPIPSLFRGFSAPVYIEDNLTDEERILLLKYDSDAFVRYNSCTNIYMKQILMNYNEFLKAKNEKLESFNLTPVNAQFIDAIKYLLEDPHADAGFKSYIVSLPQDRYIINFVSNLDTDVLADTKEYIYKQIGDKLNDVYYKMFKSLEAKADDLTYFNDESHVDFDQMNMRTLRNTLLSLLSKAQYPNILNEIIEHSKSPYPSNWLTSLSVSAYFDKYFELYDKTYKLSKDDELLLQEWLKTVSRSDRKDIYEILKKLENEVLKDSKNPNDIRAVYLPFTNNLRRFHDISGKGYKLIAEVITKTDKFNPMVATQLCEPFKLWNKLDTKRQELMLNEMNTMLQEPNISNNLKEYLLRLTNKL
One may read the inhibition as the change of the read-out against control, counted positive when it falls. Turning to `CCS(=O)(=O)N1CCC(C(=O)NCc2ccc(F)cc2)CC1`, the inhibition was 5.77%.

`CCOCCCNC(=O)CN(c1cc([N+](=O)[O-])ccc1OC)S(C)(=O)=O`: the inhibition was 2.57%.

With `NC(=S)Nc1nc2ccccc2[nH]c1=O`, the inhibition was 23.5% (active).

`Cc1cn(-c2ccccc2)c(C)c1/C=N\Nc1nc(N2CCOCC2)nc(N2CCOCC2)n1`: the inhibition was 4.34%.

With `COc1ccccc1NC(=O)Cn1nc(Cc2cccnc2)c2ccccc2c1=O`, the inhibition is 4.36%.

For `CS(=O)(=O)c1ccc2nc(NC(=O)c3ccc(N4C(=O)CCC4=O)cc3)sc2c1`, the inhibition is 5.15%.

As to `NC(=O)Cn1nc(C(F)(F)F)c2c1CCCC2`, the inhibition was 10.1%.

For the molecule `CCCNC(=O)C1CCN(S(=O)(=O)c2ccc(Br)cc2)CC1`, the inhibition was 0.41%.

On to `Cc1c(NC(=O)c2ccc3c(c2)C(=O)N(Cc2ccco2)C3=O)cccc1C(=O)O`, for which the inhibition is 3.77%.

With `O=C(O)c1cc(-c2ccc(/C=N/Nc3ccc(Cl)cc3)o2)ccc1Cl`, the inhibition was 16.9%.

As for `O=C(NCc1ccccc1)c1ccc2c(c1)C(=O)N(Cc1ccncc1)C2=O`, the inhibition is -0.3%.

For `CCCc1n(CC(O)COCc2ccccc2)c2ccccc2[n+]1C` (stereo unspecified), the inhibition was 6.5%.

For the molecule `C=C1c2ccccc2NC(=O)N1c1ccc(C)cc1`, the inhibition is -1.9%.

For `CN(C)CCCNc1ncnc2scc(-c3ccccc3)c12`, the inhibition is -12.9%.

In the case of `C=C(C)c1cccc(C(C)(C)NC(=O)Nc2ccc(Cl)cn2)c1`, the inhibition is 6.48%.

`CCc1ccc(N2CC(C(=O)Nc3cc(C)ccc3F)CC2=O)cc1` (stereo unspecified): the inhibition is 1.79%.

In the case of `CS(=O)(=O)N1CCC(C(=O)NCc2ccc3c(c2)OCO3)CC1`, the inhibition was 21.2%.

As to `COc1ccc(/C=C2\N=C(SC)SC2=O)cc1OC`, the inhibition was -0.19%.

Turning to `O=C(COC(=O)c1cccs1)NC1CCCCC1`, the inhibition is 4.47%.

As for `CCC(C)Nc1nc(OC(C(F)(F)F)C(F)(F)F)nc(OC(C(F)(F)F)C(F)(F)F)n1` (stereo unspecified), the inhibition is 9.34%.

Take `COc1ccc2nc(SCC(=O)N3CCCCC3)c(C#N)cc2c1`: the inhibition is 19.1%.

For `COc1cc(/C=N/Nc2nc(Nc3ccc(C)cc3)nc(-n3nc(C)cc3C)n2)cc(OC)c1OC`, the inhibition is 0.21%.

As to `O=C(O)CC/C(=N\Nc1ccc([N+](=O)[O-])cc1)c1ccccc1`, the inhibition is 7.87%.

As to `Cc1oc2c(C)c3oc(=O)c4c(c3cc2c1C)CCCC4`, the inhibition is 4.09%.

For the molecule `Cc1ccc(C(C(=O)NC(C)(C)C)N(Cc2cccs2)C(=O)c2ccc3c(c2)OCCO3)cc1` (stereo unspecified), the inhibition was 9.95%.

For `Cc1cc2ccccc2nc1SCC(=O)N1CCCC1`, the inhibition was 11.8%.

Turning to `COc1cc(/C=C/C(=O)O)ccc1OCc1cnc(Cl)s1`, the inhibition was 0.41%.

For the molecule `CCCOC(=O)c1ccc(Cl)c(NC(=O)c2cccnc2)c1`, the inhibition is 8.87%.

Regarding `CCC(=O)NC(=S)NNC(=O)COc1ccc(Br)cc1`, the inhibition was -1.75%.

Turning to `O=C(O)COc1ccccc1C(Nc1ccccn1)c1cc(Cl)c2cccnc2c1O` (stereo unspecified), the inhibition is 23.1%.

As for `Cc1cccc(N2CCN(C(=O)CC(NC(=O)c3ccccc3)c3ccccc3)CC2C)c1` (stereo unspecified), the inhibition is -5.51%.

As for `Cc1c(N=Cc2ccncc2)c(=O)n(-c2ccccc2)n1C`, the inhibition was 1.24%.

For `Nn1c(SCC(=O)Nc2cc(S(=O)(=O)N3CCOCC3)ccc2Cl)nnc1-c1cccnc1`, the inhibition is 6.37%.

`CSc1ccc(S(=O)(=O)NC(C)c2ccccc2)cc1` (stereo unspecified): the inhibition is -2.61%.

Regarding `COc1cccc(/C=N/NC(=O)CN2CC(c3ccccc3)CC2=O)c1OC` (stereo unspecified), the inhibition is 0.13%.

In the case of `Cc1[nH]c2ccc(OC(=O)N3CCOCC3)cc2c1C(=O)OC(C)C`, the inhibition is 8.46%.

For `Cc1ccccc1NC(=O)CSc1nnc(-c2ccoc2C)n1CCc1ccccc1`, the inhibition is 8.39%.

For the molecule `NNC(=O)c1ccc2c(c1)S(=O)(=O)NNC2=O`, the inhibition was 8%.

For `CN(Cc1cnccn1)Cc1c(C(=O)N2CCc3ccccc3C2)nc2ccc(Cl)cn12`, the inhibition is 1.48%.

As for `C=CCOc1ccc2ccccc2c1CNc1ncn[nH]1`, the inhibition was 0.63%.

Turning to `Brc1ccccc1-c1csnn1`, the inhibition is 2.07%.

Take `CCCCCCCCC[n+]1cccc2c3ccccc3ccc21`: the inhibition is 18.5%.

In the case of `O=C(Nc1cccc(NC(=O)c2cccs2)c1)c1ccco1`, the inhibition was 14.8%.

Turning to `O=C(Nc1ccccc1)c1ccc2nc(-c3ccco3)c(-c3ccco3)nc2c1`, the inhibition is 13.6%.

On to `Cc1ccc(C(=O)Nc2ccccc2-c2ccccc2)o1`, for which the inhibition is 5.46%.

With `CCCN1C(=O)/C(=C/c2c(NCCCOCC)nc3c(C)cccn3c2=O)SC1=S`, the inhibition is -3.51%.

On to `CCc1ccc(S(=O)(=O)NCc2csc(C)n2)s1`, for which the inhibition was 9.49%.

As for `COc1cc(/C=C2\SC(=O)N(c3ccc(Cl)cc3)C2=O)cc([N+](=O)[O-])c1O`, the inhibition is 8.85%.

With `CN(C)CC(C)(C)CNC(=S)Nc1ccc(S(=O)(=O)N2CCOCC2)cc1`, the inhibition is 2.96%.

Turning to `COc1cc(/C=N\NC(=O)c2sc(N)nc2C)cc(OC)c1OC`, the inhibition was 8.26%.

As for `CC(=O)NC(C)CCc1ccccc1` (stereo unspecified), the inhibition is -2.08%.

For `COc1cc(NC(=S)N2CCCC(CO)C2)cc(OC)c1` (stereo unspecified), the inhibition is -7.92%.

Turning to `Cc1c(Cc2ccccc2)c(=O)oc2cc(O)ccc12`, the inhibition was 22.2%.

For the molecule `CC(=O)c1sc2nc(C)cc(C)c2c1N`, the inhibition was 3.82%.

In the case of `COC(=O)c1cn(NC(=O)Cc2ccccc2OC)c(=O)c2ccccc12`, the inhibition is 3.77%.

In the case of `CCc1nnc(SCC(=O)N2CCCc3ccccc32)nc1CC`, the inhibition is 0.48%.

Take `Cn1nc(C(F)(F)F)c2cc(C(=O)Nc3ccc(F)c(Cl)c3)sc21`: the inhibition is 8.67%.

For the molecule `Cn1c(=O)cc(SCC(=O)N2CCCC2)c2ccccc21`, the inhibition is 7.32%.

In the case of `CCOC(=O)N1CCN(C(=O)COc2cc(=O)n(CC)c3ccccc23)CC1`, the inhibition was 3.47%.

`COc1ccc(-n2c(NC(=O)c3ccco3)c(C#N)c3nc4ccccc4nc32)cc1`: the inhibition was 3.92%.

Take `CC1=CSC2=NC(=O)/C(=C\c3cccn3-c3ccccc3)C(=N)N12`: the inhibition is 5.41%.

For the molecule `C=CCc1c(O)c(CC)cc2c(C)cc(=O)oc12`, the inhibition was 10.9%.

For the molecule `O=C(NN1C(=O)c2ccccc2NC1c1ccccn1)c1ccc([N+](=O)[O-])cc1` (stereo unspecified), the inhibition was 2.53%.

Regarding `COc1cc(/C=N/NC(=O)C2c3ccccc3Oc3ccccc32)ccc1O`, the inhibition is 3.49%.

For `O=C(CSc1ccccc1)Nc1ccc(S(=O)(=O)Nc2ncccn2)cc1`, the inhibition was 3.64%.

Take `O=[N+]([O-])c1cc2c(cc1/C=N/NS(=O)(=O)c1ccc(Br)cc1)OCO2`: the inhibition was 3.45%.

As for `CCCCn1nnnc1NCc1cccnc1`, the inhibition is 4.66%.

For the molecule `CC(C(=O)Nc1ccc(N2CCOCC2)cc1)N1C(=O)c2ccccc2C1=O` (stereo unspecified), the inhibition is 4.39%.

For `O=C(CSc1nnc(Cc2cc(=O)[nH]c(=O)[nH]2)n1-c1ccc(Cl)cc1)NCC1CCCO1` (stereo unspecified), the inhibition was 0.41%.

Consider `COc1cc(NC(=S)NC(=O)C(C)C)ccc1NC(=O)c1cc2ccccc2o1`, for which the inhibition was 10.7%.

On to `CCSc1nnc(NC(=O)CSc2c(Cl)cccc2Cl)s1`, for which the inhibition is 4.43%.

Regarding `Cc1ccc2[nH]c(=O)c(CNC(C)C)cc2c1`, the inhibition is 11.4%.

For the molecule `N/C(=N\OC(=O)CCCOc1ccccc1)c1ccncc1`, the inhibition was 2.2%.

As for `CCN(CC)CCSc1nc2ccc(OC)cc2[nH]1`, the inhibition was 1.77%.

`COC(=O)c1ccc(C)c(NS(=O)(=O)c2ccc3c(c2)OCCO3)c1`: the inhibition is 9.88%.

For the molecule `COc1ccc(NC(=O)c2cnc(C)cn2)c2ncccc12`, the inhibition was 1.63%.

Turning to `Cc1ccc(C)c2c1cc(C)c1nnc(SCC(=O)N3CCCc4ccccc43)n12`, the inhibition is 3.01%.

As to `Cc1[nH]nc2c1C(c1ccc(-c3ccccc3C#N)o1)C(C#N)=C(N)O2` (stereo unspecified), the inhibition was 23.4% (active).

On to `COc1cccc(/C=N/Nc2ncnc3scc(-c4ccccc4)c23)c1O`, for which the inhibition was 2.95%.

With `CC(C)CC(C(=O)NCc1ccccn1)N1C(=O)c2ccccc2C1=O` (stereo unspecified), the inhibition is 13.1%.

For `O=C(NCc1cccs1)C(Cc1ccccc1)NS(=O)(=O)c1cccs1` (stereo unspecified), the inhibition was 13.3%.

As to `CC(=O)Nc1ccc(S(=O)(=O)Oc2ccc(/C=N/N=C3/NC(=O)C(CC(=O)O)S3)cc2)cc1` (stereo unspecified), the inhibition was 10.6%.

For the molecule `Cc1ccc(NC(NC(=O)c2ccccc2[N+](=O)[O-])C(Cl)(Cl)Cl)cc1` (stereo unspecified), the inhibition was 7.36%.

As to `Cc1cc(C)cc(NC(=O)CCN2CC(C)OC(C)C2)c1` (stereo unspecified), the inhibition is 0.2%.

Take `O=C(COc1ccccc1/C=C1/NC(=O)NC1=O)Nc1ccccc1`: the inhibition was 16.8%.

As for `CCc1ccc2nc(N=C(N)N)nc(C)c2c1`, the inhibition was 5.85%.

Consider `Cc1ccc(CNC(=O)C2CCCN(S(=O)(=O)c3cccnc3)C2)cc1` (stereo unspecified), for which the inhibition is 13%.

With `Cc1nn(-c2ccccc2)c(Cl)c1C(=O)N(C)c1nc(-c2ccc(F)cc2)cs1`, the inhibition was -3.58%.

Turning to `Cc1c(NC(=O)CN2C(=O)NC3(CCCCC3)C2=O)c(=O)n(-c2ccccc2)n1C`, the inhibition was -1.23%.

As to `CS(C)(=O)=NS(=O)(=O)c1ccc(Cl)cc1`, the inhibition was 1.82%.

For `O=C(O)Cc1sc(-c2cccnc2)nc1-c1ccc(Br)cc1`, the inhibition is 9.14%.

Regarding `COc1ccc(OC)c(/C=C2\SC(=S)N(Cc3cccnc3)C2=O)c1`, the inhibition is -5.9%.

`Cc1c(NC(=O)CSc2nncc3ccccc23)c(=O)n(-c2ccccc2)n1C`: the inhibition is 3.35%.

With `O=C(O)c1cc(-c2ccco2)nc2ccccc12`, the inhibition was 5.44%.

Take `COc1ccc(C(=O)c2c(C)oc3ccc(O)c(CN4CCOCC4)c23)cc1`: the inhibition is 1.06%.

For `Cc1cccn2c(=O)c3cc(C(=O)NCc4ccco4)c(=N)n(C(C)C)c3nc12`, the inhibition was 18.3%.
